Assay results as given in the supplement of paper PMC11732987, “Enantioselective OTUD7B fragment discovery through chemoproteomics screening and high-throughput optimisation” (Communications Chemistry, 2025).

Columns and labels:
Experiment in all cases: log2 ratio of Biotin-Ahx-Ub-VS probe labelling (fragment/DMSO); higher = less target engagement (more negative = stronger competition), active = hit call of the paper (q ≤ 0.05, log2 ratio ≤ -1)
Conditions in all cases: compound concentration: 200 uM; treatment time: 3 h
USP34 = USP34 (UniProt Q70CQ2)
Outline: (§1)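 Labelling with Biotin-Ahx-Ub-VS (0.5 µM final, 1 h) followed a 3 h triplicate treatment of HEK293T lysate (495 µg per sample, Tris/CHAPS/IGEPAL buffer with protease inhibitors) with fragment at 200 µM or vehicle. Labelled DUBs were NeutrAvidin-enriched, digested with LysC and trypsin, and run by diaPASEF LC-MS/MS. The values, average log2 fragment/vehicle ratios by unpaired t-test, come from global-median-normalised Spectronaut label-free quantities. Proteins with ≥2 unique peptides were used.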

USP36 = biological target: T1, USP36 (UniProt Q9P275)
T1 sequence (whole entry): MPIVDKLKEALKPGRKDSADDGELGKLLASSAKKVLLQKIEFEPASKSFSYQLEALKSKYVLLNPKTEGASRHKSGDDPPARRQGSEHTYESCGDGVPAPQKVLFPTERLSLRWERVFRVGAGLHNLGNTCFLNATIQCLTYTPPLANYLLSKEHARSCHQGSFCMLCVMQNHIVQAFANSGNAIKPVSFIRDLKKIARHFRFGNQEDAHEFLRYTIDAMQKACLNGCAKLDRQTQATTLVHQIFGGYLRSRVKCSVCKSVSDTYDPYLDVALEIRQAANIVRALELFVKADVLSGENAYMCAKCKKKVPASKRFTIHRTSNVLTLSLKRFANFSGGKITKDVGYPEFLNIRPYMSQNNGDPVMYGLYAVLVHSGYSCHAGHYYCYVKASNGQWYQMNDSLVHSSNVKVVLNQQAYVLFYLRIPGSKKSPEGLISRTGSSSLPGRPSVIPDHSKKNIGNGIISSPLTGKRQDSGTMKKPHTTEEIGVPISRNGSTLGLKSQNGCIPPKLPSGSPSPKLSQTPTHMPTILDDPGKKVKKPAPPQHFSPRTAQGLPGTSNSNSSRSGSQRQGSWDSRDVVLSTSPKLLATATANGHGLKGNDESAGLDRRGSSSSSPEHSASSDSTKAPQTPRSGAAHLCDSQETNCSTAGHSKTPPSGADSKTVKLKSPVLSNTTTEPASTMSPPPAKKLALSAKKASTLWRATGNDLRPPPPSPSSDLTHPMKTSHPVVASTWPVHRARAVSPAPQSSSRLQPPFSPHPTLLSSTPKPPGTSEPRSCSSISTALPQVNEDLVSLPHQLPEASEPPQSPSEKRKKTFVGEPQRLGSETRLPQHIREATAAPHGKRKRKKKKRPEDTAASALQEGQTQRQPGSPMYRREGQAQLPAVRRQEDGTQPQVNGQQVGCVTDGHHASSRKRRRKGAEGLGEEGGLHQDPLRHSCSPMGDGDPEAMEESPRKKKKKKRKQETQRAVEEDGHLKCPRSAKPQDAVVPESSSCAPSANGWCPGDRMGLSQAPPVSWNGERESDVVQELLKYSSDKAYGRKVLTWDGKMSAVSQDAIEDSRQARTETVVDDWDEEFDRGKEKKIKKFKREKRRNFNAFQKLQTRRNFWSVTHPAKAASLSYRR
Outline: as §1

USP38 = biological target: T2, USP38 (UniProt Q8NB14)
T2 sequence (whole entry): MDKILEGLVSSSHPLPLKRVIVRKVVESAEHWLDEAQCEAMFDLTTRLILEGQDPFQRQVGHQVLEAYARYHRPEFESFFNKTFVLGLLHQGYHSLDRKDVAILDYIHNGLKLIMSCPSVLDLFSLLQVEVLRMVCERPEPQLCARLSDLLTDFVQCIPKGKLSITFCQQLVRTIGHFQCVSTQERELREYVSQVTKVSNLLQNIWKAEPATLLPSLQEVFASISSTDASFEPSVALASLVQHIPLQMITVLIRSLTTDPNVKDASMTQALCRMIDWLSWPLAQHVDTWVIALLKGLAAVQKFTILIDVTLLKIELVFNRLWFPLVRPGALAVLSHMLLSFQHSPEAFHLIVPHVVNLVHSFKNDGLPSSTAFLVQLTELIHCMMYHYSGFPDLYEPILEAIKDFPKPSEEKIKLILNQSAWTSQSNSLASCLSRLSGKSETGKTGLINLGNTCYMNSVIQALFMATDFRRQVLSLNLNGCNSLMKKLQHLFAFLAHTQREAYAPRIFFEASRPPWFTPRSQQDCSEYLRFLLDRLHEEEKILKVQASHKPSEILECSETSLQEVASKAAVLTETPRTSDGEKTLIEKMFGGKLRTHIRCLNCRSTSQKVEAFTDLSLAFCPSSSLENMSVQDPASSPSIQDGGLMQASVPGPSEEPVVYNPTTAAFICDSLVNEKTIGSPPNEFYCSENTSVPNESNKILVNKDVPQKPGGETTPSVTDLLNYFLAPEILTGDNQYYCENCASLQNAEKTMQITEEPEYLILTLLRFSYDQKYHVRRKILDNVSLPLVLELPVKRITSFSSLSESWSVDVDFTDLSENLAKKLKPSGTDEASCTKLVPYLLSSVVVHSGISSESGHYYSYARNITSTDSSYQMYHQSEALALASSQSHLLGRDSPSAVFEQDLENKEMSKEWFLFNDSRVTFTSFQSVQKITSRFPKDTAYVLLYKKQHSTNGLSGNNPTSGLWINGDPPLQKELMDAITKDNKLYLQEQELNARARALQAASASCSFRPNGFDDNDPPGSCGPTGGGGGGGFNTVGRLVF
Outline: as §1

USP39 = biological target: T3, USP39 (UniProt Q53GS9)
T3 sequence (whole entry): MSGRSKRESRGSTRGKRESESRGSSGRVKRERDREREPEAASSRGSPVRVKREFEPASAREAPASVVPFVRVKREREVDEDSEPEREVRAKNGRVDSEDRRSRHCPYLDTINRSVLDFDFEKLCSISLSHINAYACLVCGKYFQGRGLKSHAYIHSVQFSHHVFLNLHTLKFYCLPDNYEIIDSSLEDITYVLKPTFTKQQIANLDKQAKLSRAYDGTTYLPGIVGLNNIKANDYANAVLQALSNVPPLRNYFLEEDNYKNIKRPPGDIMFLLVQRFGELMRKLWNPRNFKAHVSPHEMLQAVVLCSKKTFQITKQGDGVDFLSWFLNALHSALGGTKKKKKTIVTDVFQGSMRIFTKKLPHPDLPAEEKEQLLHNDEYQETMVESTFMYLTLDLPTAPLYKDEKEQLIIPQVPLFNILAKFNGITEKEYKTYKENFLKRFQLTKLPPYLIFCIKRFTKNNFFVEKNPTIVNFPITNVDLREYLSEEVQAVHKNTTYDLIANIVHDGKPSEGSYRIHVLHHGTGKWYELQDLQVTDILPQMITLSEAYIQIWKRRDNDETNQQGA
Outline: as §1

USP4 = biological target: T4, USP4 (UniProt Q13107)
T4 sequence (whole entry): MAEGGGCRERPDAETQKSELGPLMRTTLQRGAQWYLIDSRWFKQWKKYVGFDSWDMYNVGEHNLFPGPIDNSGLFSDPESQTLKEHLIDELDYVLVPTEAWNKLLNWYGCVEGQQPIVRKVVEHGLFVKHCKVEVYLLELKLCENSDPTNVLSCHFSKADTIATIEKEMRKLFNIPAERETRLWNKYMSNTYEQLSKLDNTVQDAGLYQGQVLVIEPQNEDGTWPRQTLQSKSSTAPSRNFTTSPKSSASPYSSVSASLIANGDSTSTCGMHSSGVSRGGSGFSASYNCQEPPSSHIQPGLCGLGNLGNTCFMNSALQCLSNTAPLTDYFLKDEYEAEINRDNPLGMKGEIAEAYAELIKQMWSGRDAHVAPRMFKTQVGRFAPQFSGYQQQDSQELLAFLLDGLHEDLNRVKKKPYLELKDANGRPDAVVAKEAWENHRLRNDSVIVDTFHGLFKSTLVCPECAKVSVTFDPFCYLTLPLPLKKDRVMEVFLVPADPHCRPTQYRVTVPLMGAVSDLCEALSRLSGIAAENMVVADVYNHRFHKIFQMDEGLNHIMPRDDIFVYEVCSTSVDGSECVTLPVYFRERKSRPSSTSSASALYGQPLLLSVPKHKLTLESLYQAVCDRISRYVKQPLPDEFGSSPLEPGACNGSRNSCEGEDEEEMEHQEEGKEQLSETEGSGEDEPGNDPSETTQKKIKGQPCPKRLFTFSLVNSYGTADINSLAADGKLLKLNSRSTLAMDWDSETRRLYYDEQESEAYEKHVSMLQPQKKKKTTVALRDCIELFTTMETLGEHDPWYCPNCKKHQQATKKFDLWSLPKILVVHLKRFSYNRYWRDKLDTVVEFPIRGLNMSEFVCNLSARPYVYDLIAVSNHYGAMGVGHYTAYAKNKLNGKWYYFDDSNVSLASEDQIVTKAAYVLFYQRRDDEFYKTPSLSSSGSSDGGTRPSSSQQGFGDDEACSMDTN
Outline: as §1

Measured: log2 ratio of Biotin-Ahx-Ub-VS probe labelling

USP34, sequence (Q70CQ2 whole entry, the tested form may be a part): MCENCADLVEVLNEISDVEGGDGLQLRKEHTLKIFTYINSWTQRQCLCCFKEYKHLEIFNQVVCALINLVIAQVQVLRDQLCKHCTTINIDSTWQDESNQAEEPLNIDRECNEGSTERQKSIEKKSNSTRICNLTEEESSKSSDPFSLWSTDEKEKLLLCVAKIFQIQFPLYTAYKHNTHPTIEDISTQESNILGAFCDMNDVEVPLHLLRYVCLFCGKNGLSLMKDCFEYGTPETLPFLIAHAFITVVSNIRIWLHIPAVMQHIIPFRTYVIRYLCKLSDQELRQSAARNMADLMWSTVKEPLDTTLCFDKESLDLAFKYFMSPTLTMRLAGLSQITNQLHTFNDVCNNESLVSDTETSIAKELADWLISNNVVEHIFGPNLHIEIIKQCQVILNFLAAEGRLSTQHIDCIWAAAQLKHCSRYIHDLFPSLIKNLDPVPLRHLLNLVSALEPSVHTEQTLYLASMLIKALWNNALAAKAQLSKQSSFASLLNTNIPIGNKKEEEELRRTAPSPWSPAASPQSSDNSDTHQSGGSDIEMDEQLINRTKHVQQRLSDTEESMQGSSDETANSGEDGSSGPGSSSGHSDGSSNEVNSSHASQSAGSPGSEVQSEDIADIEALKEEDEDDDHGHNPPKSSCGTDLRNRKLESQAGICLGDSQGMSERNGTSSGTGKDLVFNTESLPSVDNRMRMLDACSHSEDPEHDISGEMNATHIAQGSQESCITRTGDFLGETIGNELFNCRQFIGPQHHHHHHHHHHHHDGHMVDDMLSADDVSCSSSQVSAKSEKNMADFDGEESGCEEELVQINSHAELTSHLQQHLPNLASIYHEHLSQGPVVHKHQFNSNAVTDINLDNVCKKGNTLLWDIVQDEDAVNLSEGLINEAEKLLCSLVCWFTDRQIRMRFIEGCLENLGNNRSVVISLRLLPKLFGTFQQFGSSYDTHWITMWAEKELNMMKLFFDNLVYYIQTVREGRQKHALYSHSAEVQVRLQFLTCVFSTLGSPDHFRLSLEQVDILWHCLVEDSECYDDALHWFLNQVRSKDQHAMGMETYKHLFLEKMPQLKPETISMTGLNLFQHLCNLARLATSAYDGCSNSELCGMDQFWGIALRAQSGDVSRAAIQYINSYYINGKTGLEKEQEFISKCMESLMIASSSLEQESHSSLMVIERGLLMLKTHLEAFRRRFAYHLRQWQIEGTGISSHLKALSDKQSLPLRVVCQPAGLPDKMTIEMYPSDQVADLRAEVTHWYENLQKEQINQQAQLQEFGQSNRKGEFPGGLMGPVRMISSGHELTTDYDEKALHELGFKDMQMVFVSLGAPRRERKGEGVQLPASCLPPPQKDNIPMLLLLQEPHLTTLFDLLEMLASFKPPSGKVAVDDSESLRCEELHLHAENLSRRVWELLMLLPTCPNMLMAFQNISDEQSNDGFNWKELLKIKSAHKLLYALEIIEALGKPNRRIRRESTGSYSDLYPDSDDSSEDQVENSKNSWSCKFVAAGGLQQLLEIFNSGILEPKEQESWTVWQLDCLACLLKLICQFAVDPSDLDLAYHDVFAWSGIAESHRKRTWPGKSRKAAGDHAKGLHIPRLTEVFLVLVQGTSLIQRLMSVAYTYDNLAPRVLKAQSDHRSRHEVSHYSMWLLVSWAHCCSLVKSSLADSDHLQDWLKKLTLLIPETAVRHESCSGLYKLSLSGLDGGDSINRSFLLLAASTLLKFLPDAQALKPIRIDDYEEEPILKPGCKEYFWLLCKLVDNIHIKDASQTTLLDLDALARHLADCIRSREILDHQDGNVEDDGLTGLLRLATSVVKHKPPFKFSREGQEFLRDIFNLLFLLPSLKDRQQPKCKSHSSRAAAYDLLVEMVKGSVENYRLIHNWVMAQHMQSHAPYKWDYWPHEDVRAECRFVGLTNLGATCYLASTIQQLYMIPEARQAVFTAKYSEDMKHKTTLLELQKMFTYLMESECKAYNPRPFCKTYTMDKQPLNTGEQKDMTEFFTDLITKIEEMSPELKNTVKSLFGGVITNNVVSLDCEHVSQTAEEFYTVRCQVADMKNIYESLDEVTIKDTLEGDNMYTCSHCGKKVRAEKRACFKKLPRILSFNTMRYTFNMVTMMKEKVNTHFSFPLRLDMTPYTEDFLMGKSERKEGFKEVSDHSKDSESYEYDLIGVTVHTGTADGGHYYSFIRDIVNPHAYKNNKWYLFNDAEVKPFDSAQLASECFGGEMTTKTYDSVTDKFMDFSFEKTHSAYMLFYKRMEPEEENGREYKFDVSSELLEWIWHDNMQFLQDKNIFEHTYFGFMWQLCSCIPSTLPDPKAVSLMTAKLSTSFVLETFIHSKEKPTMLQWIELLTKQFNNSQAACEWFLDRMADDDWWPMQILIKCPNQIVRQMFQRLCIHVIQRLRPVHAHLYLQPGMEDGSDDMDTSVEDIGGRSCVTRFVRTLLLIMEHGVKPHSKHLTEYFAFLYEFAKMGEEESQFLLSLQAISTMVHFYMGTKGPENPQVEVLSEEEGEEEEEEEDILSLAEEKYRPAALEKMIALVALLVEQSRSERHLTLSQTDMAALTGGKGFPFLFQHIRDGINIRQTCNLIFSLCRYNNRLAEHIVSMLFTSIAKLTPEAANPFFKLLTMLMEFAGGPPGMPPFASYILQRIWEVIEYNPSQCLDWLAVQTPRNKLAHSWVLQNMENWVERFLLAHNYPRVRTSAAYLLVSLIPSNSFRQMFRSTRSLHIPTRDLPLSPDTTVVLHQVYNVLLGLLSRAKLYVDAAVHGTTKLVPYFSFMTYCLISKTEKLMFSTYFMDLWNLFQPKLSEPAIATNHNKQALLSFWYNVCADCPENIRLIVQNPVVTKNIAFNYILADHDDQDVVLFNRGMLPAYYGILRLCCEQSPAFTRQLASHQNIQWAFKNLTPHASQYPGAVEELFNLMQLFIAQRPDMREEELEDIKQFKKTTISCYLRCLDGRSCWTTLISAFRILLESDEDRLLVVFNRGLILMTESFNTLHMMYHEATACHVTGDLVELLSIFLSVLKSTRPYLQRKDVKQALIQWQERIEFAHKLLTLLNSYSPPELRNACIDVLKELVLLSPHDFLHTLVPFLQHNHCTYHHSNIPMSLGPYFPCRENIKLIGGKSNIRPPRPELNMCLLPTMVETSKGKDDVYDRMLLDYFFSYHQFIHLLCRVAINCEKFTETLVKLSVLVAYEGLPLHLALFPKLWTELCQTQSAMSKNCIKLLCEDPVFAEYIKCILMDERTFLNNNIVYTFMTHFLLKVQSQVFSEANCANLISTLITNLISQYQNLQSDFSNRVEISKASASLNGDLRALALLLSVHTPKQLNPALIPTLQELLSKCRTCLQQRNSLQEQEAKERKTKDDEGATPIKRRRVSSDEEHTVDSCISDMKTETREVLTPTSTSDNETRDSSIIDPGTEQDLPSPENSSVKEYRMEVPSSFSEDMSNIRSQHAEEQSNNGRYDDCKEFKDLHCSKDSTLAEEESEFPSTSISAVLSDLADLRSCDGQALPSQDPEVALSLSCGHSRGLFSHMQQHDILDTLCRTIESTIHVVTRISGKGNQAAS

O=C(CCl)N1CCOCCC1c1ccccc1 (stereo not given)
inactive: USP34 0.169 | USP36 0.192 | USP38 0.104 | USP39 0.0858 | USP4 -0.196
